The values that follow come from paper PMC7819943, “Rice protein-binding microarrays: a tool to detect cis-acting elements near promoter regions in rice”.

In all, about 35,000 sequences were measured (“fluorescence intensity (a.u.)”: median about 10,000, highest 2% from about 52,000 on). The sample as a whole holds a higher share of the highest values than the screen did.

For this test, the target named is T1, OsWOX13 (Oryza sativa, UniProt Q5QMM3 1-267).
T1 sequence: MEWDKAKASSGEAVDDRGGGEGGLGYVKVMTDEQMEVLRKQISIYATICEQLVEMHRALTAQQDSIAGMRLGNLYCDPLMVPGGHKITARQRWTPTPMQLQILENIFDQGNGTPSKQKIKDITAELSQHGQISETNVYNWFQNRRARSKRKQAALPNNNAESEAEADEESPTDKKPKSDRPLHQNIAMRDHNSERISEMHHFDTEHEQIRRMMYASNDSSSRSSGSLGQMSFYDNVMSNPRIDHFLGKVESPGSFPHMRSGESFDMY
In words: protein-binding microarray (RPBM); PBS, 2% BSA, 51.3 ng/ul salmon testes DNA, 50 uM zinc acetate, 200 nM TF, 25 C, 1 h; high values mean tight binding. The note with it: protein: recombinant; tags: N-terminal polyhistidine and DsRed monomer fusion (pET32a); label: CyDye5-dUTP incorporated in the synthesized complementary strand; 3' TTTTT single-stranded linker to array surface; dsDNA, one strand shown. The procedure, abridged:
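The binding signal is fluorescence intensity per feature, in arbitrary units, read on an Axon 4000B scanner. Polyhistidine- and DsRed-tagged transcription factors (N-terminal fusions) from E. coli BL21-CodonPlus were purified on Ni–NTA and applied at 200 nM for 1 h at 25 °C to a double-stranded, BSA-blocked custom Agilent array in buffer with 50 µM zinc acetate.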
Take “AAAGTAATTAGTGTTTTCTTGATTAGTCTTTTCCTTGTATCGGAGTCACCTAGTGCAG”: the binding signal is 42700 fluorescence intensity (a.u.).

For “TTACATTAGCAATTGATTGCTCTTATTTGACCATGATGTTCGGAGTCACCTAGTGCAG”, the binding signal was 31500 fluorescence intensity (a.u.).

For “ATATGATCGTATAATTAAATGAGATCATGATTAAGTGGAGCGGAGTCACCTAGTGCAG”, the binding signal was 16400 fluorescence intensity (a.u.).

In the case of “GTATGTTATTATATCAATTAGATTTATGCTAGCACTGTCGCGGAGTCACCTAGTGCAG”, the binding signal was 15200 fluorescence intensity (a.u.).

Turning to “TTAATTAGATGCTCATATAAATATGGTGAAACCTGCATGCCGGAGTCACCTAGTGCAG”, the binding signal was 21500 fluorescence intensity (a.u.).

With “AGGTGTTGATTTTGGGTGGCGGGCCCAATCGGATAGGCCACGGAGTCACCTAGTGCAG”, the binding signal is 3770 fluorescence intensity (a.u.).

With “ATTAAGTCTAATTAATCTGTTATTAGCAAATGTTTACTGTCGGAGTCACCTAGTGCAG”, the binding signal was 11100 fluorescence intensity (a.u.).

With “CTTGATTGTTCTTTCTTGCTCAAATGCCGGCCTGTGTTGGCGGAGTCACCTAGTGCAG”, the binding signal is 53200 fluorescence intensity (a.u.).

As for “AAATTAAATTATACTCAATACACAAGTTTGAATCTGATTCCGGAGTCACCTAGTGCAG”, the binding signal is 11400 fluorescence intensity (a.u.).

“AATAAATCTATAATTTTATGATATTATGACTTAAATCTATCGGAGTCACCTAGTGCAG”: the binding signal is 4790 fluorescence intensity (a.u.).

Turning to “TTCAATTGATGTTCTTGCTTGCAAGTTGCAACGAGATTTGCGGAGTCACCTAGTGCAG”, the binding signal is 7920 fluorescence intensity (a.u.).

In the case of “GTGAAAATGATTGGTCTTTTGATTAACATATGCAGCTTATCGGAGTCACCTAGTGCAG”, the binding signal is 53300 fluorescence intensity (a.u.).

Take “ATTTGATTTGATCACAACACATTAGCTTGGTTGCTCCATGCGGAGTCACCTAGTGCAG”: the binding signal is 41800 fluorescence intensity (a.u.).

For the sequence “ACACAATCATTTATACAAAGCATATAATGGGCCTGTTCGGCGGAGTCACCTAGTGCAG”, the binding signal was 6100 fluorescence intensity (a.u.).

Regarding “ATAATTGGTAAAGATGGATTCAAAATATTATTAATAATTGCGGAGTCACCTAGTGCAG”, the binding signal was 26200 fluorescence intensity (a.u.).

Turning to “ATTTGATTTTCTGTCTTTTCTTCAACTCGATTTTGTTAAACGGAGTCACCTAGTGCAG”, the binding signal was 8770 fluorescence intensity (a.u.).

“ACTTGACAGCCCTAATTGATCTTATTACATGCAGAGGATCCGGAGTCACCTAGTGCAG”: the binding signal was 56300 fluorescence intensity (a.u.).

As for “TGTAACTCTCGTATGTAATTGAGTAAAACATGTTGGTGCTCGGAGTCACCTAGTGCAG”, the binding signal was 4540 fluorescence intensity (a.u.).

In the case of “TGCTCAATCACACACACACACGCGTGTAATATTAAGATTTCGGAGTCACCTAGTGCAG”, the binding signal is 10500 fluorescence intensity (a.u.).

On to “TACCCATCACCAAAATTACCATAAACACAACATACTTAGGCGGAGTCACCTAGTGCAG”, for which the binding signal is 4380 fluorescence intensity (a.u.).

Turning to “TCATTGATTGATTGGTACTACTACTGCTAGAAGAAAAGGCCGGAGTCACCTAGTGCAG”, the binding signal is 55200 fluorescence intensity (a.u.).

Consider “CTGTGATAATCTGTCTTCCTGTGATACCAGCACTGTTTCCCGGAGTCACCTAGTGCAG”, for which the binding signal was 3340 fluorescence intensity (a.u.).

For the sequence “GATATATGATTGACTCAAGTCTTATTGATAAACTTGGTCCCGGAGTCACCTAGTGCAG”, the binding signal is 57500 fluorescence intensity (a.u.).

In the case of “GTGCCATTAATTTTGACTACTACTTGTGTGTCCTATCAAACGGAGTCACCTAGTGCAG”, the binding signal is 7280 fluorescence intensity (a.u.).

Regarding “ATGGACTATTAAATTGACTATAAATGATTTGGAGCTAGTACGGAGTCACCTAGTGCAG”, the binding signal was 22200 fluorescence intensity (a.u.).

Turning to “ATAACGAACGGATGAGATTGATCGCTACAATACTCTAGAGCGGAGTCACCTAGTGCAG”, the binding signal was 4050 fluorescence intensity (a.u.).

For the sequence “ACTCACGCGCAATTAGCTGGTTTTGATGGGTCAGGAGGAACGGAGTCACCTAGTGCAG”, the binding signal is 5020 fluorescence intensity (a.u.).

In the case of “ATTTGATCTGATTTGATTAATTTTGCATGCACGCGAATGGCGGAGTCACCTAGTGCAG”, the binding signal was 61700 fluorescence intensity (a.u.).

As to “ATAGATTGATTTGATAATTTCCTTGAGAGTAACACATGGGCGGAGTCACCTAGTGCAG”, the binding signal is 65500 fluorescence intensity (a.u.).

On to “AGATCTGATTGATATTGATCCATCGCCGATCGATTGATCACGGAGTCACCTAGTGCAG”, for which the binding signal was 53800 fluorescence intensity (a.u.).

As for “ATGTATTTAATTATAGATTTAATAAAATTAATCTAGTGTTCGGAGTCACCTAGTGCAG”, the binding signal is 17500 fluorescence intensity (a.u.).

Take “TTGCTAATGATGAATTAATTAGGCTTAATAAATTCGTCTCCGGAGTCACCTAGTGCAG”: the binding signal was 28300 fluorescence intensity (a.u.).

For the sequence “GATAATGATATGACCATGGTGATTTCGTCAATCTCAATACCGGAGTCACCTAGTGCAG”, the binding signal was 12100 fluorescence intensity (a.u.).

In the case of “ATAACTTTTAATTTAAGCTAATTTTATTTCTGCCGGACATCGGAGTCACCTAGTGCAG”, the binding signal was 19600 fluorescence intensity (a.u.).

As for “TTATGATTTCAAGGTTAATGCTGCAGTTTCAAACAAGTTACGGAGTCACCTAGTGCAG”, the binding signal is 3480 fluorescence intensity (a.u.).

For the sequence “CTGCACAGTTAATTAAAGGAAAACTGGCGAAAACCCGGCACGGAGTCACCTAGTGCAG”, the binding signal was 8360 fluorescence intensity (a.u.).

In the case of “ATTACTTATCTGATTTACGATCCGACTTAACCACTGTATTCGGAGTCACCTAGTGCAG”, the binding signal was 4150 fluorescence intensity (a.u.).

With “GCTTGACGACACCATTCGGATTGTTCCATCACTTCCATACCGGAGTCACCTAGTGCAG”, the binding signal was 3540 fluorescence intensity (a.u.).

For “AAATTTTGAAATTGTTAATATGATATAAATGAGATATAGCCGGAGTCACCTAGTGCAG”, the binding signal was 3970 fluorescence intensity (a.u.).

Turning to “TCAGCTAATCAGCTAACTGGTCCTTTTCCTACTTCCCTTGCGGAGTCACCTAGTGCAG”, the binding signal was 8010 fluorescence intensity (a.u.).

In the case of “TGCTGGATTGTATTGATGTGTGTGCTTACCTAGTATAAATCGGAGTCACCTAGTGCAG”, the binding signal was 3580 fluorescence intensity (a.u.).

For the sequence “CTGTATATTGATTGATTGGTTATTCGCAAGAAACATGACTCGGAGTCACCTAGTGCAG”, the binding signal was 65100 fluorescence intensity (a.u.).

For “ATTGCTGATTGAGCATGTAGACATTGCTAGTGGTAGTACGCGGAGTCACCTAGTGCAG”, the binding signal was 58000 fluorescence intensity (a.u.).
